Reference: PubChem BioAssay (Tox21)
Values joined by “and” are separate entries in the source; they are usually repeats but may differ in a detail not shown here. Equal values may be shown once. Inconclusive results are not listed. A call without a number means that no potency is given here. Active and inactive are the calls of the source. Unless noted, calls follow the shape of the full dose curve.

Columns and labels:
[1] = qHTS assay to identify small molecule agonists of the sonic hedgehog signaling (Shh) pathway (AID 1259368); also: nearly all actives have a fitted effect of over 15% in size; also: potency is read from the fitted curve at half-maximal effect
Outline: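 Read-out: firefly luciferase luminescence from a Gli1 response element reporter stably integrated in NIH/3T3-derived 3T3Gli1-Luc cells, measured 30 min at room temperature after reagent addition. Compound exposure lasted 24 hr at 37 C, 5% CO2.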

[2] = qHTS assay to identify small molecule antagonists of the sonic hedgehog signaling (Shh) pathway (AID 1259369); also: nearly all actives have a fitted effect of over 45% in size; also: potency is read from the fitted curve at half-maximal effect
Outline: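 Luminescence readout: firefly Luc under Gli1 response element in 3T3Gli1-Luc cells (NIH/3T3 clone). Antagonist mode, stimulation by conditioned medium; compound exposure 24hr at 37 C, 5% CO2.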

[3] = qHTS assay to identify small molecule agonists of the androgen receptor (AR) signaling pathway in the presence of an antagonist - cell viability counter screen (AID 1259379; active = well fitted curve in the direction sought with a large enough effect in the repeat runs; an effect the other way counts as inactive or inconclusive; also: nearly all actives have a fitted effect of over 25% in size; also: potency is read from the fitted curve at half-maximal effect)
Outline: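 Viability counter screen: CellTiter-Fluor fluorescence, measured in the same wells as the luciferase read-out. MDA-kb2 cells, 3,000/well, with nilutamide at 3.0uM final and compounds at 15 concentrations, 16 hr at 37C, 0% CO2.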

[4] = target: Estrogen receptor (Homo sapiens) (UniProt P03372); experiment: qHTS assay to identify small molecule agonists of the estrogen receptor alpha (ER-alpha) signaling pathway in the presence of an antagonist (AID 1259383); also: top concentration of the series differs between compounds; nearly all actives have a fitted effect of over 15% in size
Estrogen receptor (Homo sapiens), sequence (P03372 whole entry, looked up): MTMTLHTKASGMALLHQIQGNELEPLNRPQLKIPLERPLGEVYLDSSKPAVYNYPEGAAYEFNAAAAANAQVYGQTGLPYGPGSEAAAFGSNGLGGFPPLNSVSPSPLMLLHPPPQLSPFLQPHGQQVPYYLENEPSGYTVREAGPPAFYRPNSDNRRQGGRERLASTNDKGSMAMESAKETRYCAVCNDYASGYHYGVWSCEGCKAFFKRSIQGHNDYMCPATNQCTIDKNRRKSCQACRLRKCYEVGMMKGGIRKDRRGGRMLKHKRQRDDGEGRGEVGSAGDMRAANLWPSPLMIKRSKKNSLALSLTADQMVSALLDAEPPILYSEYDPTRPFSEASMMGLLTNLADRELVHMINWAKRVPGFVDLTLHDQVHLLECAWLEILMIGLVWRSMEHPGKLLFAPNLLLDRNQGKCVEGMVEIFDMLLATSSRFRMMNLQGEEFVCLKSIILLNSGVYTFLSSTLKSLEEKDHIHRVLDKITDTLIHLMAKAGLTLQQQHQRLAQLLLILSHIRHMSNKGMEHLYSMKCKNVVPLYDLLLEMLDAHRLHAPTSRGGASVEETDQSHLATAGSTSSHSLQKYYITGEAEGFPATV
Outline: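 Luciferase luminescence (ONE-Glo, 30min at room temperature) measured in VM7Luc4E2 cells after 22hr compound exposure at 15 concentrations, with 10.0nM ICI-182,780 final present; cells express endogenous ER-alpha and carry four EREs upstream of luciferase.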

[5] = qHTS assay to identify small molecule agonists or antagonists of the thyroid stimulating hormone receptor (TSHR) signaling pathway - wild type cell line counter screen (AID 1259384)
Outline: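 Counter screen in untransfected Hek293: compounds (15-point titration, triplicate) plus phosphodiesterase inhibitor Ro20-1724 added after 18 h plating; 30 min RT. Intracellular cAMP via competitive d2/cryptate immunoassay, 1 h incubation.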

[6] = qHTS assay to identify small molecule antagonists of the estrogen receptor beta (ER-beta) signaling pathway - cell viability counter screen (AID 1259382; active = well fitted curve in the direction sought with a large enough effect in the repeat runs; an effect the other way counts as inactive or inconclusive; also: nearly all actives have a fitted effect of over 55% in size; also: potency is read from the fitted curve at half-maximal effect)
Outline: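 Luminescent ATP read-out (CellTiter-Glo, 30 min, RT) taken in the same wells as the bla reporter assay. HEK293T ER-beta-UAS-bla cells in 2% charcoal-stripped FBS were exposed to compounds with 1nM E2 for 16 hr at 37C.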

[7] = target: Estrogen receptor beta (Homo sapiens) (UniProt Q92731); experiment: qHTS assay to identify small molecule agonists of the estrogen receptor beta (ER-beta) signaling pathway (AID 1259377; active = well fitted activation curve with a large enough effect in the signal ratio in the repeat runs, not every such curve was filed as active; the % refers to the signal ratio)
Estrogen receptor beta (Homo sapiens), sequence (Q92731 whole entry, looked up): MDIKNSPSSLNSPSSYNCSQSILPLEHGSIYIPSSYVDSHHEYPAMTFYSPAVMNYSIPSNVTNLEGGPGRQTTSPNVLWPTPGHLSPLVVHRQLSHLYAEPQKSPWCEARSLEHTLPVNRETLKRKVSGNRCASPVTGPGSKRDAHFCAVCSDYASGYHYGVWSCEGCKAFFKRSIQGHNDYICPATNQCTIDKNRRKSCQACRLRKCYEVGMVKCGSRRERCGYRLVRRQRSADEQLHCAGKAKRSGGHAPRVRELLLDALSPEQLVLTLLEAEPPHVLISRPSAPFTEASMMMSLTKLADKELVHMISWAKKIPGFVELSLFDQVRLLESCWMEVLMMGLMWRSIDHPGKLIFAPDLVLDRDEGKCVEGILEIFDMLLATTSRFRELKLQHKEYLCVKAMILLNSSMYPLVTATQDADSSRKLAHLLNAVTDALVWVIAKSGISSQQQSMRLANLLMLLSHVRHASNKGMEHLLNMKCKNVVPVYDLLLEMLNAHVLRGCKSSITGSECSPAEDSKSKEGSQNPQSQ
Outline: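 In HEK293T cells bearing a UAS-beta-lactamase reporter under ER-beta control, DMSO-delivered compounds were incubated for 16 hr at 37C. Activity was detected as fluorescence 2 hours after LiveBLAzer B/G FRET substrate addition.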

[8] = target: Estrogen receptor beta (Homo sapiens) (UniProt Q92731); experiment: qHTS assay to identify small molecule antagonists of the estrogen receptor beta (ER-beta) signaling pathway (AID 1259378; active = well fitted inhibition curve with a large enough effect in the signal ratio in the repeat runs, not every such curve was filed as active; the % refers to the signal ratio)
Outline: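 Antagonist mode: compounds added to beta-lactamase reporter HEK293T ER-beta-UAS cells stimulated with E2 (1nM final), 16 hr at 37C. LiveBLAzer B/G FRET substrate, 2 hours room temperature, fluorescence read-out.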

[9] = qHTS assay to identify small molecule agonists of the estrogen receptor beta (ER-beta) signaling pathway - cell viability counter screen (AID 1259380; active = well fitted curve in the direction sought with a large enough effect in the repeat runs; an effect the other way counts as inactive or inconclusive; also: nearly all actives have a fitted effect of over 30% in size; also: potency is read from the fitted curve at half-maximal effect)
Outline: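 Luminescence read-out (CellTiter-Glo, 30 min, room temp) taken in the same wells as the beta-lactamase reporter assay; ER-beta-UAS-bla HEK293T cells exposed to DMSO-dissolved compounds for 16 hr at 37C in 2% charcoal-stripped FBS medium.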

[10] = target: Androgen receptor (Homo sapiens) (UniProt P10275); experiment: qHTS assay to identify small molecule agonists of the androgen receptor (AR) signaling pathway in the presence of an antagonist (AID 1259381); also: nearly all actives have a fitted effect of over 15% in size; also: potency is read from the fitted curve at half-maximal effect
Androgen receptor (Homo sapiens), sequence (P10275 whole entry, looked up): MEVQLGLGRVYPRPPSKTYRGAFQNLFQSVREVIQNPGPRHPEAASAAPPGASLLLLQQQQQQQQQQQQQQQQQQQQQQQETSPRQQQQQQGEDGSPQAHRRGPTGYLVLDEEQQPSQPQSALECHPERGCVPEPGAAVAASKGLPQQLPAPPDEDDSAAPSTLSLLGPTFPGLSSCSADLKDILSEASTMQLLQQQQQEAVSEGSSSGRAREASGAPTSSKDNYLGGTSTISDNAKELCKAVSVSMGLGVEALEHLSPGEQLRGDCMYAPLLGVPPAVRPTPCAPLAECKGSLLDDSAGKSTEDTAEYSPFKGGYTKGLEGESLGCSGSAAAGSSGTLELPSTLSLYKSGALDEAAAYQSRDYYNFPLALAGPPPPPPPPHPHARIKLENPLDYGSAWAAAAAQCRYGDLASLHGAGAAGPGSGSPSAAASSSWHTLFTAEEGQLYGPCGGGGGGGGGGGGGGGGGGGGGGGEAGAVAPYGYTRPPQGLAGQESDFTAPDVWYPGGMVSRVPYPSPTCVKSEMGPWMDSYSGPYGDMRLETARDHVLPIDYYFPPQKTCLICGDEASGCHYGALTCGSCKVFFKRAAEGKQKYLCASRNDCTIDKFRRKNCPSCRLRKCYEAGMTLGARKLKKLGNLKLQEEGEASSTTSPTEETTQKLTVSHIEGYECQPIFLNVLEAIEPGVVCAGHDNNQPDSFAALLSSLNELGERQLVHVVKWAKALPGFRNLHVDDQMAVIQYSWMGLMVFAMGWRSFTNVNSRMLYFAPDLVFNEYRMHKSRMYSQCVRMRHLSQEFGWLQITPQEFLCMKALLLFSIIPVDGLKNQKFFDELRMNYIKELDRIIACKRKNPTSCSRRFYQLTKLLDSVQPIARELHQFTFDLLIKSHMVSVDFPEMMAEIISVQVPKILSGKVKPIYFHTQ
Outline: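 Luciferase read-out (ONE-Glo, 30min room temperature) in MDA-kb2 MMTV-reporter cells; agonist mode run in presence of AR antagonist nilutamide, 3.0uM final. Compounds tested as 15-point series, 16hr exposure at 37C, 0% CO2.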

SMILES	Potency [1]	Potency [2]	Potency [3]	Potency [4]	outcome [5]	Potency [6]	Potency [7]	Potency [8]	Potency [9]	Potency [10]
COC(=O)CC(=O)C(C)(C)C	inactive	inactive	inactive	inactive	inactive					
CCCCCCCCCCOS(=O)(=O)O	inactive	inactive		inactive	inactive	inactive				
N#C/C(=C1\SCC(c2ccccc2Cl)S1)n1ccnc1 (stereo not drawn)	inactive		inactive		inactive	inactive	inactive	inactive	inactive	inactive
C[C@@H]1C[C@H]2[C@@H]3CCC4=CC(=O)C=C[C@]4(C)[C@@]3(F)[C@@H](O)C[C@]2(C)[C@H]1C(=O)CO	inactive		inactive		inactive	inactive	inactive	inactive		
CCCCC/C(=C\c1ccccc1)CO	inactive		inactive		inactive	inactive	inactive	inactive		
CC(N)CN (stereo not drawn)	inactive	inactive		inactive	inactive	inactive			inactive	
O=C(O)c1c(O)c(-c2ccccc2)nc2ccccc12	inactive	inactive	inactive	inactive	inactive					inactive
C/C(=N/NC(=O)c1ccncc1)C(=O)O	inactive	inactive		inactive	inactive				inactive	inactive
COc1ccccc1N=Nc1c(S(=O)(=O)O)cc2cc(S(=O)(=O)O)cc(NC(C)=O)c2c1O	inactive		25.7 µM (active)			inactive	inactive	inactive	inactive	
CC1C2CC(CC2C2CCCC(O)C2)C1(C)C (stereo not drawn)	inactive	inactive	inactive		inactive					
NC(=O)Cn1c(=O)cc(CCN2CCN(c3nccc4sccc34)CC2)c2ccc(F)cc21	inactive	4.86 µM (active)		inactive		inactive				
CC(C)(CCl)c1ccccc1	inactive		inactive	inactive	inactive	inactive	inactive	inactive	inactive	
C=CC(C)(C)CC(=O)OC	inactive	27.4 µM (active)			inactive	inactive			5.46 µM (active)	
Cc1ccc(S(=O)(=O)NC2CCCCC2)cc1	inactive		inactive	inactive		inactive	inactive	inactive	inactive	
O=C(N/N=C/c1ccc([N+](=O)[O-])o1)c1ccc(O)cc1	inactive	11.9 µM (active)	11.9 µM (active)	inactive	inactive	inactive				inactive
O=C1OCCN1/N=C/c1ccc([N+](=O)[O-])o1	inactive		inactive	inactive	inactive		inactive	inactive	inactive	
Nc1ccc(Cl)cc1[N+](=O)[O-]	inactive	inactive		inactive		inactive			inactive	inactive
CN1CCN(CCCN2c3ccccc3Sc3ccc(S(=O)(=O)N(C)C)cc32)CC1	inactive	13.3 µM (active)	inactive		inactive	23.7 µM (active)			23.7 µM (active)	
Nc1nccs1	inactive		inactive			inactive	inactive	inactive	inactive	
CCCc1c(OCCCOc2ccc(OCC(=O)O)cc2)ccc(C(C)=O)c1O	inactive	inactive		inactive	inactive				17.2 µM (active)	inactive
C=CCNc1nc(NCC=C)nc(N2CCN(C(c3ccc(F)cc3)c3ccc(F)cc3)CC2)n1	inactive	inactive		inactive	inactive	inactive				inactive
CC1=C(/C=C/C(C)=C\C=C\C(C)=C\C(=O)O)C(C)(C)CCC1	8.63 µM (active)	inactive		inactive						
NC(=O)N(O)[C@@H]1C=C[C@H](Oc2cccc(Oc3ccc(F)cc3)c2)C1	inactive				inactive	inactive	inactive		inactive	
CC(=O)[C@H]1CC[C@H]2[C@@H]3C[C@H](C)C4=CC(=O)CC[C@]4(C)[C@H]3[C@@H](O)C[C@]12C	inactive				inactive	inactive	inactive	inactive	inactive	0.0841 µM (active)
COCc1c(C(C)C)nc(C(C)C)c(/C=C/[C@@H](O)C[C@@H](O)CC(=O)O)c1-c1ccc(F)cc1	inactive		inactive	inactive					298 nM (active) and 1.08 µM (active)	inactive
CCCCCCCCSCCO	inactive				inactive	inactive			inactive	inactive
CCOC(=O)N1CCC(n2c(=O)[nH]c3cc(Cl)ccc32)CC1	inactive		29.8 µM (active)	inactive		inactive	inactive		inactive	inactive
O=C(CCCCCCC(=O)Nc1ccccc1)NO	inactive		inactive	inactive		1.19 µM (active)			2.66 µM (active)	
CNC(=S)NC	inactive		inactive	inactive					13.7 µM (active)	inactive
